Source: PubChem BioAssay (NCATS)
“And” between values parts separate entries of the source, which are not always exact repeats. Identical values can stand only once. Results filed as inconclusive are left out. Unmarked numbers belong to inactive results. The source made the active and inactive calls. Calls come from the whole dose curve; as a rule, active = well fitted cell-killing curve with a large enough effect; inconclusive = small, poorly fitted or top-dose-only effect; inactive = flat fitted curve, though single readings scatter.

Experiment: Cell Viability - NIH 3T3 (AID 541); note: nearly all actives have a fitted effect of over 25% in size;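 for activity change, negative = cytotoxicity: plate controls were DMSO alone for no effect and tamoxifen positive control for full effect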
Details: NIH 3T3 cell viability, qHTS; activity change, negative = cytotoxicity: at 92.2 µM (top of the series)
Description: NIH Chemical Genomics Center [NCGC]
NIH Molecular Libraries Screening Centers Network [MLSCN]
National Institutes of Environmental Health Sciences [NIEHS]
National Toxicology Program [NTP]
We have developed a 1536-well cell-based assay for quantitative high throughput screening (qHTS) against a number of cell lines to determine in vitro cytotoxicity of small molecules. This particular assay uses the NIH 3T3 fibroblast cell line which is established from NIH Swiss mouse embryo.
NCGC Assay Protocol Summary:
The CellTiter-Glo luminescent cell viability assay (Promega) is a homogeneous method to measure the number of viable cells in culture. The end point readout of this assay is based on quantitation of intracellular ATP, an indicator of metabolic activity, using the luciferase reaction. Luciferase catalyzes the oxidation of beetle Luciferin to oxyluciferin and light in the presence of ATP. The luminescent signal is proportional to amount of ATP present.
Using the CellTiter-Glo luminescent cell viability assay, the amount of cellular ATP was measured in the NIH 3T3 cell line with complete culture medium following compound treatment for 40 hours. The assay was performed in opaque white Kalypsys 1536-well plates. In the screen, tamoxifen and doxorubicin were used as positive controls. Library compounds were measured for their ability to cause acute toxicity in the cell line, as reflected by a decrease in intracellular ATP levels, in a concentration-dependent manner. […] AC50 values were determined from concentration-response data modeled with the standard Hill equation.
qHTS protocol for CellTiter Glo NIH 3T3 cellular assay
[Step] [Parameter] [Value] [Description]
1. Reagent; 5 uL; 1000 NIH 3T3 cells/well
2. Time; 5 hr; 37 °C incubation
4. Controls; 23 nL; Tamoxifen 0.34 uM to 100 uM & Doxorubicin 0.02 nM to 100 uM
5. Time; 40 hr; 37 °C incubation
6. Reagent; 5 uL; CellTiter Glo reagent
7. Time; 20 min; Room Temperature
8. Detection; Luminescence; Viewlux plate reader
Keywords: cell viability, cytotoxicity, NIH 3T3 cell line, luminescence, NTPHTS, NTPHTS_NCGC, NIEHS, EPA, DSSTox, MLSMR, MLSCN, NIH Roadmap, qHTS, NCGC
Potency is the fitted concentration of half-maximal effect.

Structure (SMILES)	activity change, negative = cytotoxicity	Potency
CC1=C2[C@H](/C=C(\C)C(=O)O)CC[C@@H](C)[C@H]2CC1	-12%	–
C[C@H](CCC(=O)O)[C@H]1CC[C@H]2[C@@H]3CC[C@@H]4C[C@H](O)CC[C@]4(C)[C@H]3CC[C@]12C	-1.1%	–
Clc1cc(Cl)c(Cl)cc1Cl	5.39%	–
COC(=O)CCCCC(=O)OC	1.59%	–
CCC(C)c1ccccc1O (stereo not given)	–	inactive
c1ccc2scnc2c1	-19.6%	–
C=CC(=O)OCCOCCOCCOCCOC(=O)C=C	–	2.51 µM (active) and 3.98 µM (active)
O=C1CCc2ccccc2O1	6.81%	–
CCCCCCCCCCCC(=O)O	–	inactive
CC(C)=CCCC(C)CCO (stereo not given)	-6.66%	–
CC(=O)OC/C=C(\C)CCC=C(C)C	6.23%	–
S=C1NC=NC2N=CNC12 (stereo not given)	–	3.98 µM (active)
O=C(O)c1ccccc1	-6.26%	–
NC1=NC(S)C2N=CN=C2N1 (stereo not given)	–	0.158 µM (active)
O=C(O)c1ccccc1C(c1ccc(O)cc1)c1ccc(O)cc1	2.03%	–
Cc1ccc(N)c([N+](=O)[O-])c1	-18.7%	–
CCO	-17.4%	–
c1ccccc1	–	inactive
O=C1c2ccccc2C(=O)C1c1ccc2ccccc2n1	-106% (active)	–
O=C(O)c1ccc(O)cc1O	–	inactive

Structure (SMILES)	activity change, negative = cytotoxicity	Potency
COc1c2ccoc2cc2oc(=O)ccc12	-11.2%	–
COC(=O)c1ccc(C)cc1	-24.1%	–
C=C(C)C1CC=C(C)C(O)C1 (stereo not given)	-6.42%	–
C=CCOC(=O)c1ccccc1C(=O)OCC=C	-13.2%	–
C=Cc1ccccc1Cl	-6.35%	–
CN(C)C=O	–	inactive
CC1(C)CC(N=C=O)CC(C)(CN=C=O)C1 (stereo not given)	10.4%	–
Cc1ccc([N+](=O)[O-])c(C)c1	5.32%	–
C=CCc1ccc(OC)c(OC)c1	-17.6%	–
O[C@@H]([C@H](O)[C@@H](O)CBr)[C@@H](O)CBr	-5.51%	–
COC(=O)c1ccc(C=O)cc1	-110% (active)	–
CCC(O)OC(O)CC (stereo not given)	–	inactive
CC1=CC(C)(C)Nc2ccccc21	–	inactive
CCCCOCCO	–	inactive
CN(C)CCCCCCN(C)C	-7.67%	–
C1OCOCO1	-14.9%	–
COCC(=O)O	-6.91%	–
c1ccc2c(c1)[nH]c1ccccc12	-19%	–
ClCCCl	6.76%	–
CCO[Si](CCCN)(OCC)OCC	-20.1%	–
